# Screen size: about 13,000 compounds; about 3,200 (25%) showed an effect of 50% or more. This is one part of the list.
# System: P. falciparum stage V gametocytes
# Parameters: BacTiter-Glo ATP luminescence viability of purified stage V gametocytes in 384-well plates, per cent inhibition versus DMSO
# Details: 48 h, 5 µM; inhibitor
row,Compound,% Inhibition
1,CC(=O)Nc1cccc(/C=C/C(=O)N2CCC(N3CCCCC3)CC2)c1 [TCMDC-141128],9.67%
2,COc1cc(F)c2ncc(Cl)c(CCN3CCC(NCc4ccc5c(c4)NC(=O)CS5)CC3)c2c1 [TCMDC-135620],12.4%
3,CSc1nc2nc(C)c(Cc3cccc(C(F)(F)F)c3)c(C)n2n1 [TCMDC-123763],-63.49%
4,Cc1c(Cc2ccccc2Cl)cnc2nc(N)nc(N)c12 [TCMDC-137245],7.074%
5,CCC(C)c1ccc(-n2c(Nc3ccccc3)nc3cc(S(N)(=O)=O)ccc32)cc1 (stereo not drawn) [TCMDC-135490],-10.42%
6,CC(C)n1ncc2c3c(N)nc(N)nc3ccc21 [TCMDC-137866],12.93%
7,N#Cc1ccc2c(c1)CCN(CCC1CCC(NC(=O)c3cc4cccc(Cl)c4[nH]3)CC1)CC2 (stereo not drawn) [TCMDC-139685],-1.386%
8,COc1ccc(C(=O)CCC(=O)N(Cc2ccc(-c3ccc(CNCc4cccnc4)cn3)cc2)C2CCN(Cc3ccccc3)CC2)cc1F [TCMDC-141504],91.04%
9,O=S(=O)(c1ccccc1Cl)N1CCCCC(c2ccc(C(F)(F)F)cc2)=N1 [TCMDC-134532],-26.8%
10,COc1ccc(Br)cc1/C=C/C(=O)Nc1cccc(C2CCCN(C)C2)c1 (stereo not drawn) [TCMDC-133710],13.98%
11,O=C(Nc1ccc(F)cc1)c1cnc(N2CCN(c3ccncc3)CC2)c(Cl)c1 [TCMDC-134599],47.6%
12,Oc1ccc(CCNc2nc(NCCCOc3ccccc3-c3cccc(C(F)(F)F)c3)nc(N3CCNCC3)n2)cc1 [TCMDC-134134],10.32%
13,Fc1cccc(COc2ccc(Nc3ncnc4sc(C#C[C@H]5CC[C@H](CNCC(F)(F)F)N5)cc34)cc2Cl)c1 [TCMDC-135422],-57.82%
14,CC(C)CC1(C(=O)OC(C)(C)C)CC(C(=O)OC(C)(C)C)C(c2cccs2)N1C(=O)c1ccc(C(C)(C)C)cc1 (stereo not drawn) [TCMDC-138807],77.31%
15,NCc1ccc(-c2ccccc2CN(C(=O)Nc2ccccc2)C2CCN(Cc3ccccc3)CC2)cc1 [TCMDC-140577],94.87%
16,NC(=O)c1ccc(C(=O)Nc2cccc(-c3cccc(-c4nc5ccc(C(F)(F)F)cc5[nH]4)c3)c2)cc1 [TCMDC-132191],5.838%
17,COc1ccc2nccc([C@@H](O)CN3CCC(NCCNc4cccc(F)c4)CC3)c2c1 [TCMDC-140716],-36.18%
18,C=C[C@H]1CN(CCCCCCC)CC[C@H]1CCN(C)c1ccnc2ccc(OC)cc12.O=C(O)C(=O)O [TCMDC-139276],8.689%
19,COc1cccc(-c2csc(C(=O)NCC3CCN(Cc4ccc(C(C)(C)C)cc4)C3)c2)c1 (stereo not drawn) [TCMDC-134447],100.1%
20,CC(C)N(Cc1cnc2nc(N)nc(N)c2n1)c1ccc(Cl)c(Cl)c1 [TCMDC-137675],8.837%
21,COc1ccc2nccc([C@@H](O)CN3CCC(NCc4ccc5c(c4)nnn5C(C)C)CC3)c2c1 [TCMDC-141011],-16.76%

row,Compound,% Inhibition
1,O=C(CCNc1ccnc(NCCc2ccc(F)cc2)n1)Nc1ccccc1 [TCMDC-134824],63.53%
2,COc1cc2nc(C)nc(Nc3ccc(Cc4ccccc4)cc3)c2cc1OC [TCMDC-131941],1.462%
3,Cc1ccccc1C1CCN(C2CCC(NC(=O)c3csc(-c4cccc(Cl)c4)n3)CC2)CC1 (stereo not drawn) [TCMDC-134104],-68.67%
4,Nc1ncc(-c2ccc3[nH]ccc3c2)c2ccc(-c3ccncc3)cc12 [TCMDC-133396],22.16%
5,N#Cc1ccc(C(=O)Nc2ccc(-c3cccc(CN4CCCC4)c3)cc2)cc1 [TCMDC-132668],1.206%
6,O=C(C=Cc1ccc(Br)cc1)NC1CCC(CN2CCC(c3c[nH]c4ccccc34)CC2)CC1 (stereo not drawn) [TCMDC-139948],31.75%
7,c1ccc(CCNc2ncnc3c2[nH]c2ccccc23)cc1 [TCMDC-124578],-4.873%
8,CCC1N=C(N)N=C(N)N1OCc1cccc2ccccc12 (stereo not drawn) [TCMDC-131592],22.21%
9,COc1ccc(NC(=O)N2CCCN(CCCCCNC(=O)/C=C/c3ccc(C(F)(F)F)cc3)CC2)cc1Cl [TCMDC-136109],-28.75%
10,Cc1cc(N[C@@H](CC(C)C)C(=O)NCCc2ccccc2)nc(NCCc2ccc(F)cc2)n1 [TCMDC-134796],48.22%
11,CCc1cn(CCc2ccccc2)c2ccc(C(=O)N[C@@H](Cc3ccccc3)[C@H](O)CNC(C)(C)CCCC(C)C)cc12 [TCMDC-135282],76.37%
12,CC(C)(C)c1ccccc1OC(=O)c1ccccc1 [TCMDC-123936],-15.9%
13,O=C1CCCC1Sc1nc2ccccc2c(=O)n1-c1ccc(Cl)c(Cl)c1 (stereo not drawn) [TCMDC-125029],-36.37%
14,Cc1cc(N2CCCC2)nc(Nc2ccc(NC(=O)c3ccccc3)cc2)n1 [TCMDC-124713],-11.14%
15,Cc1ccc(NC(=O)c2ccc(CN3CCCN(CC4CCCCC4)CC3)cc2)cc1 [TCMDC-136397],-64.33%
16,Cc1cc(N)c2cc(NC(=O)c3ccc4ccccc4c3)ccc2n1 [TCMDC-139362],110.4%
17,CC1CC(NCCCNc2cc(=O)c3ccccc3[nH]2)c2c1cc(Cl)c(Cl)c2Cl (stereo not drawn) [TCMDC-139480],-50.98%
18,CC(C)(CNCc1ccc(Cl)cc1)c1nc(-c2ccc(Cl)c(O)c2)c(-c2ccncc2)[nH]1 [TCMDC-140548],-50.17%
19,CCc1ccc(CN2CCC(CNC(=O)c3cc(-c4ccccc4Cl)cs3)C2)cc1 (stereo not drawn) [TCMDC-134433],74.35%
20,O=C(NC1CC1)c1cnc(N2CCC(Oc3ccc(Cl)cc3)CC2)c(Cl)c1 [TCMDC-134040],28.34%
21,CC(C)C[C@H](NC(=O)c1cc2cc(OCCN3CCNCC3)ccc2o1)C(=O)NC1CC[C@@H](C)N(C(=O)Nc2ccc(Cl)cc2)CC1=O (stereo partly drawn) [TCMDC-133539],8.489%

row,Compound,% Inhibition
1,N=C(N)CCN(Cc1ccc(Cl)cc1)c1ccc(Cl)cc1 [TCMDC-131840],54.29%
2,O=C(Nc1ccc(-c2ccccc2)cc1)Nc1cccc(Cn2ncc(N3CCNCC3)c(Cl)c2=O)c1 [TCMDC-141920],-37.77%
3,O=C(Nc1ccc(Cl)cc1)Nc1ccc2nonc2c1 [TCMDC-124586],-84.09%
4,COc1ccc(-c2nc(NC(=O)CS(=O)(=O)c3ccc(F)cc3)sc2C)cc1 [TCMDC-123523],53.6%
5,CCN(CC)CCCC(C)Nc1ccnc2ccc(-c3ccccc3)cc12 (stereo not drawn) [TCMDC-123952],41.59%
6,CC[C@@]1(O)C(=O)OCc2c1cc1n(c2=O)Cc2c-1nc1cc3c(cc1c2CN1CCOCC1)OCO3 [TCMDC-131876],7.387%
7,Cc1cc(NC(=O)c2ccc(S(=O)(=O)N(Cc3ccccc3)C(C)C)cc2)no1 [TCMDC-123547],-7.124%
8,O=C(Nc1ccc(OC2CCN(Cc3ccccc3)CC2)c(Cl)c1)c1ccsc1 [TCMDC-133989],12.12%
9,COc1cc2nc(N3CCC(c4ccccc4)CC3)nc(NCc3ccc(=O)[nH]c3)c2cc1OC [TCMDC-136497],-1.844%
10,Cc1nnc2c(NC(=O)/C=C/c3ccc(OC(F)(F)F)cc3)cc3cc(Cl)ccc3n12 [TCMDC-135918],-12.77%
11,COc1ccc(S(=O)(=O)NC2CCN(CCCOc3ccnc4cc(Cl)ccc34)C2)cc1OC (stereo not drawn) [TCMDC-136146],-25.22%
12,Cc1[nH]c(C)c(-c2cc3ccccc3o2)c(=O)c1Cl [TCMDC-135948],11.96%
13,Cc1ccc(NC(=O)Nc2ccc(Cl)c(C(F)(F)F)c2)cc1-c1ccc(C(=O)Nc2ccncc2)cc1 [TCMDC-133700],-87.03%
14,N#Cc1cccc(-c2nc(NCc3cccc(C(F)(F)F)c3)nn2-c2cccc(C(F)(F)F)c2)c1 [TCMDC-133548],-85.5%
15,Cc1cc(N)nc2ccc(-c3ccc(CN)cc3)cc12 [TCMDC-137785],97.26%
16,CN(C)CCCOc1ccc(CN2CCC(c3c[nH]c4ccc(NCC5CCCCC5)cc34)CC2)cc1 [TCMDC-140737],96.97%
17,CCc1sc(-c2ccc(C(C)(C)C)cc2)nc1C(=O)NCCCN1CCCC1=O [TCMDC-133692],75.07%
18,CC1=C(C(=O)Nc2cc3cn[nH]c3cc2F)C(c2cccc(O)c2F)CC(=O)N1 (stereo not drawn) [TCMDC-136296],76.63%
19,CC(=O)Nc1ccc(CN(Cc2cccc(OC(C)(C)C)c2)Cc2ccc3c(c2)OCCO3)cc1 [TCMDC-136613],87.49%
20,O=C(O)C(F)(F)F.c1cc(-c2ccc(CNCCCN3CCOCC3)cc2)cc(-c2nc3ccccc3[nH]2)c1 [TCMDC-132548],54.17%
21,CN(C)Cc1ccc(-c2ccc(NC(=O)c3ccc4c(=O)n(Cc5ccccc5)cnc4c3)cc2)cc1 [TCMDC-132361],121.5%
